Neddyl block – inhibitors of human cullin neddylation; P61081+Q13564; TR-FRET cullin neddylation, biochemical; calls only at 25 µM; 360,000 compounds, 0.58% hits; in the data active = inhibition above about 36%
UHRF1 MBD2 ctr – human UHRF1 methylated DNA binding inhibitors. Q96T88. UHRF1 binding to methylated oligo, TR-FRET. inhibition, % at 4.4 µM. 370,000 compounds, 0.75% hits. AID 687016; in the data active = inhibition above about 21%;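 also: UHRF1 SRA domain binding a hemimethylated CpG hairpin DNA probe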
proKLK7 act – activates the human kallikrein-7 zymogen; purified proKLK7, EDANS-DABCYL substrate fluorescence; 100% is mature enzyme control, 0% vehicle; 370,000 compounds, 0.9% hits; activation, % at 7 µM; P49862;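 active = activation above the mean of all tested compounds plus 3 SD, computed per campaign excluding outliers beyond control limits, cut at about 13% in these data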
Target sequence (P49862 whole entry, looked up): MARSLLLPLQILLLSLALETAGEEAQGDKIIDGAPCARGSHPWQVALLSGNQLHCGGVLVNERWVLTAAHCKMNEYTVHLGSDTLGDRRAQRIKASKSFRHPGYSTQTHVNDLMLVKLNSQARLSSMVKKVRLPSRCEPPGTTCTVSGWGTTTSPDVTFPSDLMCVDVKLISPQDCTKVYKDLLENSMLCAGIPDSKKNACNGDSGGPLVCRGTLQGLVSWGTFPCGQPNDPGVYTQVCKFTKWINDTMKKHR
Rin1-Abl PPI inh – human Rin1-Abl interaction inhibition; P00519+Q13671; TR-FRET Rin1/Abl binding, biochemical; inhibition, % at 7.35 µM; 360,000 compounds, 0.4% hits; in the data active = inhibition above about 5%, passing the limit was not always enough
MBD2 DNA inh – inhibitors of human MBD2 binding to methylated oligonucleotide | Q9UBB5 | inhibition, % at 4.4 µM | AID 686964 | 370,000 compounds, 0.31% hits | TR-FRET; in the data active = inhibition above about 13%
Target sequence (Q9UBB5 whole entry, looked up): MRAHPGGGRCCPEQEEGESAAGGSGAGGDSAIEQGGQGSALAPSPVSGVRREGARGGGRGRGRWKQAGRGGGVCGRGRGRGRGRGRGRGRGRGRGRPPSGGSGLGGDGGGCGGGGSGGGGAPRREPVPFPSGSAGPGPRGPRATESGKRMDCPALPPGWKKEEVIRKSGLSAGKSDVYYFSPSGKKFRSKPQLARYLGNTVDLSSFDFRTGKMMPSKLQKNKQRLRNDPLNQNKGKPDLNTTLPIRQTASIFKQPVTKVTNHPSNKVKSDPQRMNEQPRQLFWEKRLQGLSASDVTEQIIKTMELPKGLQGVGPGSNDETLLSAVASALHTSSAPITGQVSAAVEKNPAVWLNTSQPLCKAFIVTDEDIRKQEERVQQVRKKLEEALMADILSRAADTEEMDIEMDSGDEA
LEDGF integ inh – blocks HIV-1 LEDGF/p75-dependent DNA integration. TR-FRET IN-LEDGF/p75 DNA integration, Eu/Cy5. inhibition, % at 3.7 µM. 370,000 compounds, 0.64% hits;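 active = inhibition above the screen-wide mean plus 3 SD, cut at about 13% in these data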;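 also: signal is the Cy5 over europium emission ratio at 671 and 618 nm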
Rin1-Abl confirm – confirmation of inhibitors of human Rin1-Abl interaction; 1,300 compounds, 49% hits; shares compounds with Rin1-Abl PPI inh; inhibition, % at 7.35 µM; TR-FRET Rin1-Abl binding, purified proteins
GFP quench – quenches GFP fluorescence, counter-screen for Rin1-Abl inhibitors | shares compounds with Rin1-Abl PPI inh | 1,300 compounds, 8.5% hits | inhibitors/quenchers counterscreen | AID 602125 | inhibition, % at 6.75 µM;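 also: ABL1-eGFP fusion protein alone without its partner RIN1-SBP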
GFP quench dose – quenches GFP in dose response, Rin1-Abl counter-screen | shares compounds with Rin1-Abl PPI inh | GFP fluorescence interference/quenching counterscreen | IC50, µM | 230 tested, under 10 active; call rule not given here;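 also: ABL1-eGFP fusion protein alone without its RIN1 binding partner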
Each line names hits and unclear results; the compound was inactive in the other large screens (follow-up assays come after a bar, where shown). Hits are enriched below; roughly 3.1% of the tested compounds scored in any of these assays. Rule as the data show it, unless noted: active = inhibition above about 6.5%; inactive = the rest.

O=C(c1cc(F)ccc1F)N1CCCC(c2nc(-c3cccs3)no2)C1 (stereo not drawn)	none (no result: Neddyl block, Rin1-Abl PPI inh)
CCCc1c(C(=O)Nc2cc(C)on2)cnn1-c1ccccc1	Rin1-Abl PPI inh 8.7 | Rin1-Abl confirm inactive | GFP quench inactive
COC(=O)c1ccc(CSc2nnc(CNC(=O)COc3ccc(Cl)cc3)o2)o1	Rin1-Abl PPI inh 17 | Rin1-Abl confirm 19 | GFP quench inactive | GFP quench dose inactive
CC(=O)N1CCN(C(=O)CSc2nc3cccnc3n2C)CC1	none (no result: Neddyl block, Rin1-Abl PPI inh)
COc1ccc(Cn2c(=N)c(C(=O)NC3CCCCC3)cc3c(=O)n4ccccc4nc32)cc1	none
COC(=O)c1ccc(CSc2nnc(-c3ccccc3)n2C)o1	Rin1-Abl PPI inh 23 | Rin1-Abl confirm 32 | GFP quench inactive | GFP quench dose inactive
O/N=C(/c1ccccc1)c1cc2cc(Br)cc(Br)c2o1	none
COc1ccc(C(C)C)cc1S(=O)(=O)n1cnc(C)c1	Rin1-Abl PPI inh 8.0 | Rin1-Abl confirm inactive | GFP quench inactive
S=C(NCCN1CCCCC1)Nc1ccccc1	Rin1-Abl PPI inh 9.0 | Rin1-Abl confirm inactive | GFP quench inactive
Cc1ccc(-n2cnc(N)c2C(=O)c2cccc([N+](=O)[O-])c2)cc1	none
CN(Cc1ccccc1)S(=O)(=O)c1ccc(Cl)c(C(=O)N2CCC2)c1	Rin1-Abl PPI inh 22 | Rin1-Abl confirm 17 | GFP quench inactive | GFP quench dose inactive
O=CNC1(c2ccccc2)CCCCC1	none
COc1ccc(S(=O)(=O)NC2CC(=O)N(c3ccccc3)C2)cc1C (stereo not drawn)	none
Cc1ccc(C2=NC(=O)/C(=C/c3cc(O)c(O)c(Br)c3)S2)cc1	UHRF1 MBD2 ctr 50, Rin1-Abl PPI inh 8.5, MBD2 DNA inh 38, LEDGF integ inh 89 | Rin1-Abl confirm 15 | GFP quench 41
O=C1NNC(c2ccccc2)=N/C1=C\c1ccccc1Cl	Rin1-Abl PPI inh 6.8 | Rin1-Abl confirm 8.3 | GFP quench inactive
COCCCn1c(SCC(=O)Nc2ccc(C(C)=O)cc2)nc2ccccc2c1=O	Rin1-Abl PPI inh 10 | Rin1-Abl confirm 7.4 | GFP quench inactive
Cc1cc2cc(CNC(=S)Nc3ccc(OC(F)(F)F)cc3)ccc2[nH]1	Rin1-Abl PPI inh 6.1 | Rin1-Abl confirm inactive | GFP quench inactive
COc1ccc(Cc2[nH]n3c(=O)c(Cl)c(C)nc3c2-c2ccccc2)cc1	none (not shown: Neddyl block)
CN(C)c1ccc(CNC(=O)C2Cc3c(-c4cccc(C(N)=O)c4)ccnc3O2)cc1 (stereo not drawn)	Rin1-Abl PPI inh 7.0 | Rin1-Abl confirm 7.2 | GFP quench inactive
Oc1c(Cl)cc(CN2CCOCC2)c2cccnc12	Rin1-Abl PPI inh 7.4 | Rin1-Abl confirm inactive | GFP quench inactive
COC(=O)c1c(C)nc2c(c(SC)nn2-c2ccccc2)c1N	none
CCc1ccccc1NC(=O)CN1C(=O)c2ccccc2S1(=O)=O	none
Cc1cc(C)nc(N2CCCC(CCC(=O)NCc3ccc(F)c(F)c3)C2)n1 (stereo not drawn)	none
S=C(NCc1ccc2c(c1)OCO2)NC1CCN(Cc2ccccc2)CC1	Rin1-Abl PPI inh 10 | Rin1-Abl confirm 11 | GFP quench inactive
Brc1ccc(-c2ncc3ccccn23)cc1	none
COc1ccc(C)cc1S(=O)(=O)n1nc(C)cc1C	Rin1-Abl PPI inh 8.4 | Rin1-Abl confirm inactive | GFP quench inactive
COc1ccc(S(=O)(=O)NC(C)C(=O)NCc2cccnc2)cc1Cl (stereo not drawn)	none
O=C(COC(=O)CNC(=O)c1ccco1)NCCN1C(=O)CSC1=O	Rin1-Abl PPI inh 5.0 | Rin1-Abl confirm inactive | GFP quench inactive
O=C1NC(=Nc2ccccc2Cl)S/C1=C\c1ccc(C(=O)O)cc1	none
COc1cccc(/C=C/C(=O)OCC(=O)NC(=O)NC2CCCCC2)c1	none
O=C(CCC1CCCN(C(=O)C2(c3ccccc3)CC2)C1)N1CCN(c2ccccn2)CC1 (stereo not drawn)	Rin1-Abl PPI inh 10.0 | Rin1-Abl confirm inactive | GFP quench inactive
CC1(C)C(=O)OC(c2c(F)c(F)c(F)c(F)c2F)C2(CCCCC2)C1=O (stereo not drawn)	Rin1-Abl PPI inh 7.5 | Rin1-Abl confirm inactive | GFP quench inactive
Cc1ccc(C(=O)N2CCCC(CCC(=O)N3CCN(c4ccccn4)CC3)C2)cc1C (stereo not drawn)	Rin1-Abl PPI inh 9.4 | Rin1-Abl confirm inactive | GFP quench inactive
Cc1c(C(=O)O)c(O)cc2c1C(=O)c1c(O)c([C@@H]3O[C@H](CO)[C@@H](O)[C@H](O)[C@H]3O)c(O)c(O)c1C2=O	Rin1-Abl PPI inh 21 | Rin1-Abl confirm 27 | GFP quench inactive
CCCCOc1ccc(C(=O)N(Cc2ccco2)C2CCS(=O)(=O)C2)cc1 (stereo not drawn)	Rin1-Abl PPI inh 9.6 (no result: UHRF1 MBD2 ctr, proKLK7 act, MBD2 DNA inh, LEDGF integ inh) | Rin1-Abl confirm inactive | GFP quench inactive
O=C(c1ccco1)N1CCN(Cc2cc(=O)c(OCc3ccccc3Cl)co2)CC1	Rin1-Abl PPI inh 14 | Rin1-Abl confirm 10 | GFP quench inactive
NC(=O)c1cccc(-c2ccnc3c2CC(C(=O)NCc2ccco2)O3)c1 (stereo not drawn)	none
CCOC(=O)N1CCC2(CC1)C(C#N)=C(N)OC1=C2C(=O)CC(C)C1 (stereo not drawn)	Rin1-Abl PPI inh 17 | Rin1-Abl confirm inactive | GFP quench inactive
Cn1c(=O)c2c(nc(-n3ccnc3)n2Cc2ccccc2)n(C)c1=O	Rin1-Abl PPI inh 15 | Rin1-Abl confirm 13 | GFP quench inactive
Cc1ccccc1NC(=S)N(CCN1CCOCC1)Cc1ccccc1F	none
COc1ccccc1/C=[N+](\[O-])C1SC(=S)N(C)C1(C)C (stereo not drawn)	Rin1-Abl PPI inh 6.8 | Rin1-Abl confirm inactive | GFP quench inactive
O=[N+]([O-])c1ccc(Nc2ccccc2)c2nonc12	none
Oc1c(C(c2ccccn2)N2CCCCC2)cc(Cl)c2cccnc12 (stereo not drawn)	Rin1-Abl PPI inh 22 | Rin1-Abl confirm 14 | GFP quench inactive
Cc1ccc(N(C(=O)CS(=O)CC(=O)Nc2ccc(F)cc2)C(C)C(=O)NC(C)(C)C)cc1 (stereo not drawn)	none
COc1ccccc1CNc1nc(NCCNC(C)=O)c2sccc2n1	Rin1-Abl PPI inh 19 | Rin1-Abl confirm 15 | GFP quench inactive
COc1cccc(C2=CC(=O)C[C@H](c3ccc(F)cc3)C2)c1	none

Assay outcomes (PubChem BioAssay)
